The subject of one test is Klebsiella pneumoniae. Conditions: Concentration 20 uM; ASSAY_TEST Inhibition of Bacterial Growth; detection method Absorption (OD600); MEDIA CAMHB; plate type 384well; NBS; CORNING #3640; time 18 hr.
In the next test the test system is Candida albicans. Conditions: 20 µM.
The subject of another test is Cryptococcus neoformans. Conditions: Concentration 20 uM; ASSAY_TEST Inhibition of Fungal Growth; detection method Resazurin; Absorption (OD600-OD570); plate type 384well; NBS; CORNING #3640. (Resazurin is reduced to fluorescent resorufin, in cell work by metabolically active cells.)

Entries with a potency or affinity are not part of this list.

One may read the Inhibition as the change of the read-out against control, counted positive when it falls. For `CCN1CCCC1CNC(=O)c1cc(S(=O)(=O)CC)c(N)cc1OC` (stereo not drawn) [AMISULPRIDE], the values for the Inhibition in the test on Klebsiella pneumoniae, in the test on Candida albicans and in the test with Cryptococcus neoformans were 4.49%, 1.45% and -4%, respectively.
For `Cl.Nc1c2c(nc3ccccc13)CCCC2` [TACRINE HYDROCHLORIDE] the same measures were 15.67%, 1.65% and -5.28%.
For `COc1cc(C(=O)NC2CCCNC2)cc(OC)c1OC` (stereo not drawn) [TROXIPIDE] the same measures were 14.93%, 5.32% and 0.51%.
Take `COc1ccccc1OCCNCC(O)COc1cccc2[nH]c3ccccc3c12` (stereo not drawn) [CARVEDILOL]: the Inhibition with Klebsiella pneumoniae turned out to be 14.17%; in the test on Candida albicans it was 1.69%; in the test on Cryptococcus neoformans, 1.85%.
For `O=C1N=C([O-])NC1(c1ccccc1)c1ccccc1.[Na+]` [PHENYTOIN SODIUM] the same measures were 7.94%, 2.49% and 1.23%.
For the molecule `CC(=O)/N=c1/sc(S(N)(=O)=O)nn1C` [METHAZOLAMIDE], the Inhibition in the test on Klebsiella pneumoniae was 3.3%; in the test on Candida albicans, 3.37%; in the test with Cryptococcus neoformans, -3.07%.
For `COc1cc2c(cc1OC)C(=O)C(CC1CCN(Cc3ccccc3)CC1)C2.Cl` (stereo not drawn) [DONEPEZIL HYDROCHLORIDE], in that order: 5.21%, 3.08% and -7.79%.
For `CCC(=O)[N-]S(=O)(=O)c1ccc(-c2c(-c3ccccc3)noc2C)cc1.[Na+]` [PARECOXIB SODIUM], in that order: 7.5%, 3.16% and -0.82%.
For `OCCN1CCN(CCCN2c3ccccc3Sc3ccc(Cl)cc32)CC1` [PERPHENAZINE] the same measures were 14.78%, 3.82% and 23.91%.
Take `CC(Cc1ccc(O)c(O)c1)(NN)C(=O)O.O` (stereo not drawn): the figures for the Inhibition in the test with Klebsiella pneumoniae, in the test with Candida albicans and in the test on Cryptococcus neoformans were 11.66%, 2.35% and -6.03%, respectively.
For `CC1CNc2c(cccc2S(=O)(=O)N[C@@H](CCCNC(=N)N)C(=O)N2CC[C@@H](C)C[C@@H]2C(=O)O)C1` (stereo partly drawn) [ARGATROBAN] the same measures were 8.18%, 4.39% and -2.44%.
